Measurements from PubChem BioAssay (EPA / NIEHS).
Calls of active or inactive are those of the source. How the source made its calls: active means hit-call score of the fitted dose curve at least 0.9, where 1 is the maximum; inactive means score below 0.9.

Columns and labels:
[1] = APR_HepG2_NuclearSize_72hr: Apredica 72-hour HepG2 Assay for Nuclear Size (AID 2282925); settings: high-content imaging, actives raise or lower the signal
Method in brief: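 Compounds (0.39–200 uM, final DMSO 0.5%) were applied to HepG2 for 72 hr. Cells were then formaldehyde-fixed, permeabilized and labelled with Hoechst 33342. Nuclear diameter was quantified from six images per well.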

[2] = ATG_CRE_CIS: Attagene CIS-FACTORIAL HepG2 Assay for human cAMP Responsive Element (CRE) binding protein 3 (AID 2282926); settings: HepG2 CRE cis-reporter, Attagene multiplexed mRNA; actives raise or lower the signal
Method in brief: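 Assay format: transient reporter transfection of HepG2, 24 h treatment, total RNA isolation with DNase I step. Reporter abundance read by fluorescence after PCR and capillary separation; DMSO-normalised gain or loss fitting.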

[3] = target: CCAAT/enhancer-binding protein beta (Homo sapiens) (UniProt P17676); assay: ATG_C_EBP_CIS: Attagene CIS-FACTORIAL HepG2 Assay for human CCAAT/Enhancer Binding Protein (C/EBP) beta (AID 2282927); settings: HepG2 Attagene cis-factorial transcription factor reporter; actives raise or lower the signal
Chain of CCAAT/enhancer-binding protein beta (Homo sapiens) (P17676 whole entry, looked up): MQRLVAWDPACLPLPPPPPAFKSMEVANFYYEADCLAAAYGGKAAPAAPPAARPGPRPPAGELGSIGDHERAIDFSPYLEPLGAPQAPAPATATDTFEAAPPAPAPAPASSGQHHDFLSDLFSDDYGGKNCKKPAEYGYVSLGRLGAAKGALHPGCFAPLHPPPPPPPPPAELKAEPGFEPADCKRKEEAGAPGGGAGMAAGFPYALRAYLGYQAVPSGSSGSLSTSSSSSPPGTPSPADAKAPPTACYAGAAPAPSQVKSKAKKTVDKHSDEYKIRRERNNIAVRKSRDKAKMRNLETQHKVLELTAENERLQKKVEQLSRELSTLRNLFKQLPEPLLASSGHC
Method in brief: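 RT-PCR/capillary electrophoresis fluorescence of reporter mRNA, 24 h post-dose, in HepG2 cells carrying transfected cis-promoter reporter units. Bidirectional curve fitting against DMSO baseline captures gain or loss of signal.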

[4] = ATG_CMV_CIS: Attagene CIS-FACTORIAL HepG2 Assay for human CMV (Internal Marker) (AID 2282928); settings: HepG2 CMV promoter reporter, transcription factor profiling; actives raise or lower the signal;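 further: endpoint acts as a background internal control marker rather than a target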
Method in brief: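 24 h chemical treatment, HepG2 with transient multi-reporter transfection; RNA → oligo(dT) RT → PCR → 6-FAM extension → HpaI digest → CE fluorescence. Bidirectional fit, DMSO negative control.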

[5] = ATG_DR4_LXR_CIS: Attagene CIS-FACTORIAL HepG2 Assay for human Liver X Receptor (LXR), DR4 submotif (AID 2282929); settings: HepG2 Attagene DR4 cis-reporter, mRNA transcription; actives raise or lower the signal
Method in brief: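 DR4 cis-reporter in HepG2, 24 h exposure. Detection: RT-PCR, 6-FAM labelling, CE fragment analysis. Endpoint fitted bidirectionally, DMSO = baseline.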

[6] = target: Aryl hydrocarbon receptor (Homo sapiens) (UniProt P35869); assay: ATG_Ahr_CIS: Attagene CIS-FACTORIAL HepG2 Assay for human Aryl Hydrocarbon Receptor (Ahr) (AID 2282930); settings: HepG2 AhR cis-factorial reporter transcription; actives raise or lower the signal
Chain of Aryl hydrocarbon receptor (Homo sapiens) (P35869 whole entry, looked up): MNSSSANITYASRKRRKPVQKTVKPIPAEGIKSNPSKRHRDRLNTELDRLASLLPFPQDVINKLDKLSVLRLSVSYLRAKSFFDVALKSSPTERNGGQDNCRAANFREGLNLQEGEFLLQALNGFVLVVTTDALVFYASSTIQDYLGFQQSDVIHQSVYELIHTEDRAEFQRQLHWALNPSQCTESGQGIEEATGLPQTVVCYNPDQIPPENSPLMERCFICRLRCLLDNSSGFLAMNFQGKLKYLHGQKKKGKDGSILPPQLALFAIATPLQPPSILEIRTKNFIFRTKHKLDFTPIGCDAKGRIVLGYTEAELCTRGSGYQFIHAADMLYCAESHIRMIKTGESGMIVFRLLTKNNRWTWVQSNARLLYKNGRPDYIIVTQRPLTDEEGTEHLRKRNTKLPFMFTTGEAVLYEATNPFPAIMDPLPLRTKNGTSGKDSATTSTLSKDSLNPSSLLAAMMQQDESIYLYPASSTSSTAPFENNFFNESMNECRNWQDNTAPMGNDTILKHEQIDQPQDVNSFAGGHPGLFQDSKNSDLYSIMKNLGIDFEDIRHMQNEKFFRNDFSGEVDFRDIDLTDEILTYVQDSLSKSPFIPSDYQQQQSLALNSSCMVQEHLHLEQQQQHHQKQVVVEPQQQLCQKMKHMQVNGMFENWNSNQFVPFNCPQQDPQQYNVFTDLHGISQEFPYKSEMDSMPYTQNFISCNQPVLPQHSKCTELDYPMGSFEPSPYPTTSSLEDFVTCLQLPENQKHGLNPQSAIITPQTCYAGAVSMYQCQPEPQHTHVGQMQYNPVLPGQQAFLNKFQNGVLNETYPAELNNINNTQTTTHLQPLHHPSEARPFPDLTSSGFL
Method in brief: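 HepG2 cells transiently transfected with cis-element-driven multiplexed reporter transcription units; endogenous transcription factor activity measured as reporter mRNA 24 h after dosing. RT-PCR, 6-FAM labelling, HpaI digestion, capillary electrophoresis; bidirectional fitting versus DMSO baseline.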

[7] = ATG_AP_1_CIS: Attagene CIS-FACTORIAL HepG2 Assay for human Activator Protein 1 (AP-1) (AID 2282931); settings: HepG2 Attagene cis-factorial AP-1 reporter mRNA; actives raise or lower the signal
Method in brief: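 Cis-regulated reporter units transiently expressed in HepG2 report endogenous transcription-factor activity. Signal: reporter mRNA at 24 h, via RT-PCR and fluorescent capillary electrophoresis. Endpoint derived by bidirectional fitting, DMSO as negative control.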

[8] = ATG_AP_2_CIS: Attagene CIS-FACTORIAL HepG2 Assay for human Activator Protein 2 (AP-2) (AID 2282932); settings: HepG2 AP-2 cis-reporter, Attagene transcription factor profiling; actives raise or lower the signal
Method in brief: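 Assay in transfected HepG2 with promoter-regulated reporters, 24 h incubation after dosing. Signal is reporter mRNA fluorescence (RT-PCR, capillary electrophoresis), analysed for both increases and decreases relative to DMSO controls.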

[9] = ATG_BRE_CIS: Attagene CIS-FACTORIAL HepG2 Assay for human Bone Morphogenetic Protein (BMP) Response Element (BRE) (AID 2282933); settings: HepG2 BMP response element reporter, Attagene transcription factor profiling; actives raise or lower the signal
Method in brief: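 Transient MRTU transfection of human HepG2 liver cells; 24 h compound treatment; total RNA isolated, reverse-transcribed, PCR-amplified, 6-FAM labelled, HpaI-cut, capillary electrophoresis. DMSO = negative control/baseline, bidirectional fit.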

[10] = target: Retinoic acid receptor alpha (Homo sapiens) (UniProt P10276); assay: ATG_DR5_RAR_CIS: Attagene CIS-FACTORIAL HepG2 Assay for human Retinoic Acid Receptor Alpha (RARE), DR5 submotif (AID 2282934); settings: HepG2 Attagene cis-factorial RARE DR5 reporter, mRNA; actives raise or lower the signal
Chain of Retinoic acid receptor alpha (Homo sapiens) (P10276 whole entry, looked up): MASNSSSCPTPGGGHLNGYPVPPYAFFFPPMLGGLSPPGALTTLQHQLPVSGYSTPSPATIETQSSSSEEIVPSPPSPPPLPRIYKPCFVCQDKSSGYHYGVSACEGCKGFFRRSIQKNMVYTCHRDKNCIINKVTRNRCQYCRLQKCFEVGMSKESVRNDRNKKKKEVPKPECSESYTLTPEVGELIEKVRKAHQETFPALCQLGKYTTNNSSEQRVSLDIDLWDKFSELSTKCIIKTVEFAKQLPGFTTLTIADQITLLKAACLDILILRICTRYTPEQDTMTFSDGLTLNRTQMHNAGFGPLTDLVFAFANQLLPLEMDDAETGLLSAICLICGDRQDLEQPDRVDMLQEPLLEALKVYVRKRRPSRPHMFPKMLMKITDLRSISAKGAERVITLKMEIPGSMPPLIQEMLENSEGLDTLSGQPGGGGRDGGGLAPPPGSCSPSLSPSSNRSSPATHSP
Method in brief: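 HepG2 cells transiently transfected with multiplexed reporter units under cis (DR5 RARE) promoters, so endogenous transcription factor activity is measured. After 24 h compound exposure, reporter mRNA is quantified by RT-PCR with fluorescent labelling and capillary electrophoresis; bidirectional fitting versus DMSO.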

[11] = target: Transcription factor E2F1 (Homo sapiens) (UniProt Q01094); assay: ATG_E2F_CIS: Attagene CIS-FACTORIAL HepG2 Assay for human E2F Transcription Factor 1 (AID 2282935); settings: HepG2 Attagene cis-reporter, E2F reporter RNA transcripts; actives raise or lower the signal
Chain of Transcription factor E2F1 (Homo sapiens) (Q01094 whole entry, looked up): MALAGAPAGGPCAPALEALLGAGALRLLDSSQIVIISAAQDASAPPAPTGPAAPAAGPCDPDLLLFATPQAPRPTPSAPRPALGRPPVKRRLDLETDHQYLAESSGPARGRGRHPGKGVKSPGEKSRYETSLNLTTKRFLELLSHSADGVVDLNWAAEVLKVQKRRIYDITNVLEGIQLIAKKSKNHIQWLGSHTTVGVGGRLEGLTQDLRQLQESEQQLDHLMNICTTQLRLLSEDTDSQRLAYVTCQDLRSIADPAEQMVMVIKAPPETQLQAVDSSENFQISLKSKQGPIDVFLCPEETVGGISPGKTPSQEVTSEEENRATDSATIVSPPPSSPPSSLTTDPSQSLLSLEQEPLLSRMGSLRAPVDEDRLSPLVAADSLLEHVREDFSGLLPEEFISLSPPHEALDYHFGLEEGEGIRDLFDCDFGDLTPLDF
Method in brief: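 In this cis-factorial format, endogenous factor activity drives transfected reporters in HepG2; transcripts collected at 24 h are quantified by fluorescence after RT-PCR and capillary separation.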

[12] = ATG_E_Box_CIS: Attagene CIS-FACTORIAL HepG2 Assay for human Enhancer Box (E-box) (AID 2282936); settings: HepG2 E-box cis-reporter transcription, actives raise or lower the signal
Method in brief: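 Measured 24 h post-dosing in HepG2 cells transfected with multiple cis-regulated reporter units, signal being reporter mRNA induction detected by fluorescent RT-PCR with capillary electrophoresis; gain or loss fitted against DMSO.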

[13] = ATG_M_61_CIS: Attagene CIS-FACTORIAL HepG2 Assay for M61 Transcription Factor (Internal Marker) (AID 2282937); settings: HepG2 Attagene CIS-FACTORIAL M61 internal marker reporter; actives raise or lower the signal
Method in brief: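 Background-control endpoint: HepG2 cells with cis-regulated reporter constructs, 24 h exposure, reporter mRNA detected via fluorescent primer extension and capillary electrophoresis; values from bidirectional fitting with DMSO baseline.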

[14] = ATG_EGR_CIS: Attagene CIS-FACTORIAL HepG2 Assay for human Early Growth Response 1 (EGR1) (AID 2282938); settings: HepG2 Attagene CIS-FACTORIAL EGR reporter mRNA; actives raise or lower the signal
Method in brief: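 Endpoint derived by bidirectional fitting versus DMSO vehicle. Method: cis-promoter reporter units transfected into HepG2, 24 h dosing, RNA isolation, RT-PCR with 6-FAM primer extension and HpaI digestion, then capillary electrophoresis fluorescence detection.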

[15] = ATG_ERE_CIS: Attagene CIS-FACTORIAL HepG2 Assay for Estrogen Response Element (ERE) (AID 2282940); settings: HepG2 ERE cis-reporter, Attagene RNA transcript; actives raise or lower the signal
Method in brief: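 Transient MRTU transfection of human HepG2; cis-element promoters; 24 h dosing; total RNA → RT (oligo dT) → PCR → 6-FAM primer extension → HpaI digest → CE fluorescence. Bidirectional fit, DMSO baseline.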

[16] = ATG_Ets_CIS: Attagene CIS-FACTORIAL HepG2 Assay for human Erythroblast Transformation Specific (ETS) (AID 2282941); settings: HepG2 ETS cis-reporter transcription, actives raise or lower the signal
Method in brief: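 Cis-regulated reporter mRNA induction in HepG2 (transient transfection), 24 h exposure, RT-PCR plus capillary electrophoresis detection; DMSO serves as negative control and baseline.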

[17] = target: Hepatocyte nuclear factor 3-beta (Homo sapiens) (UniProt Q9Y261); assay: ATG_FoxA2_CIS: Attagene CIS-FACTORIAL HepG2 Assay for human Forkhead box A2 (FOXA2) (AID 2282942); settings: HepG2 cis-reporter transcription factor activity, 24 h; actives raise or lower the signal
Chain of Hepatocyte nuclear factor 3-beta (Homo sapiens) (Q9Y261 whole entry, looked up): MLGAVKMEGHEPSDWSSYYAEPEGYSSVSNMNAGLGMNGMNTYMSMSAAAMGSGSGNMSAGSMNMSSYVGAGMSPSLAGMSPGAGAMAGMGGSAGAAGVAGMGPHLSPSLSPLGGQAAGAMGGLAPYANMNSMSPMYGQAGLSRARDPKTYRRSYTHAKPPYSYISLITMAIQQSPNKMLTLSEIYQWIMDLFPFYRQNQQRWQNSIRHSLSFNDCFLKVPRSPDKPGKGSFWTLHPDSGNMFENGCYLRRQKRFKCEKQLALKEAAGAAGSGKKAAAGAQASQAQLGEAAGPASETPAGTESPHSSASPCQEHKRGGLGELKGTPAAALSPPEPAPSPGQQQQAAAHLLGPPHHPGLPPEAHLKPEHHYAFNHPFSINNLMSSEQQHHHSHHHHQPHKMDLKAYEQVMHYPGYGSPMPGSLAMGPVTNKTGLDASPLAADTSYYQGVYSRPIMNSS
Method in brief: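 Measured: reporter mRNA induction or loss in HepG2 transiently carrying multiple cis-regulated reporter units, 24 h after dosing. Quantified by RT-PCR plus capillary electrophoresis, normalised to DMSO.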

[18] = ATG_FoxO_CIS: Attagene CIS-FACTORIAL HepG2 Assay for human Forkhead box O (FoxO) (AID 2282943); settings: HepG2 Attagene cis-reporter, FoxO element, mRNA; actives raise or lower the signal
Method in brief: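 HepG2 cells transiently transfected with cis-promoter-driven multiple reporter transcription units; 24 h after chemical dosing, reporter mRNA quantified by RT-PCR, fluorescent primer extension, HpaI digestion and capillary electrophoresis. Bidirectional fitting versus DMSO baseline.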

[19] = ATG_GATA_CIS: Attagene CIS-FACTORIAL HepG2 Assay for human GATA Binding Protein (AID 2282944); settings: HepG2 GATA cis-element reporter, Attagene multiplex mRNA; actives raise or lower the signal
Method in brief: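 Transient MRTU transfection, HepG2, 24 h compound exposure. Total RNA → oligo(dT) RT → PCR → 6-FAM primer extension → HpaI cut → CE. Bidirectional fit vs DMSO.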

[20] = ATG_M_19_CIS: Attagene CIS-FACTORIAL HepG2 Assay for M19 Transcription Factor (Internal Marker) (AID 2282939); settings: HepG2 Attagene CIS-FACTORIAL M19 internal marker reporter; actives raise or lower the signal
Method in brief: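 Transfect HepG2 with MRTU reporter library → dose chemical, 24 h → isolate total RNA, reverse-transcribe with oligo(dT) → PCR, 6-FAM label, HpaI cut (2 h, 37 C) → capillary electrophoresis. Bidirectional fit vs DMSO.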

Measured: AC50

Cc1nc(C)nc(N2C[C@@H](C)N(c3ccnc([C@@H](C)O)n3)[C@@H](C)C2)n1
active: [7] 23.1 µM
not listed: [20]
inactive: all other assays above

CNC(=O)[C@H]1O[C@@H](n2cnc3c(NCc4cc(Cl)ccc4OCc4cc(C)no4)ncnc32)[C@H](O)[C@@H]1N
not listed: [10] | [20]
inactive: all other assays above

C=CCc1ccc(O)c(OC)c1
not listed: [4]
inactive: all other assays above

COc1cc(S(=O)(=O)O)c(C)cc1N=Nc1c(O)ccc2cc(S(=O)(=O)O)ccc12
not listed: [10]
inactive: all other assays above
